Several values for one entry are separate records, joined by “and”; a condition that tells them apart may be missing. Equal entries are not always repeated. About 83,000 compounds went through this panel and 20% of them were active in at least one assay; those are over-represented in the sample as a whole.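 Compound tested at a single concentration for 48 hours in 96-well plates; a percent growth value below 10 was scored as active.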 Activity calls are given as the source filed them.
How the values were obtained:
Assay in all cases: NCI-60 one-dose screen, 48 h (100 = growth as untreated, 0 = no growth, -100 = all killed)
Conditions in all cases: 10 µM unless noted
NCI-H23 lung = system: NCI-H23 lung
NCI-H226 lung = system: NCI-H226 lung
NCI-H322M lung = system: NCI-H322M lung
HOP-62 NSCLC = system: HOP-62 NSCLC
NCI-H460 lung = system: NCI-H460 lung
HOP-92 NSCLC = system: HOP-92 NSCLC
NCI-H522 lung = system: NCI-H522 lung
A549/ATCC NSCLC = system: A549/ATCC NSCLC
786-0 renal = system: 786-0 renal
COLO 205 colon = system: COLO 205 colon

Row | SMILES | growth (NCI-H23 lung) | growth (NCI-H226 lung) | growth (NCI-H322M lung) | growth (HOP-62 NSCLC) | growth (NCI-H460 lung) | growth (HOP-92 NSCLC) | growth (NCI-H522 lung) | growth (A549/ATCC NSCLC) | growth (786-0 renal) | growth (COLO 205 colon)
1 | CCCCCCCCCCCCCCCCCCn1cc[n+](C)c1 | -48.9% (active) and -44.3% (active) | -54% (active) and -61.7% (active) | 5.3% (active) and 6.16% (active) | -58.6% (active) and -74.1% (active) | -62.9% (active) and -51.3% (active) | -51.3% (active) and -66.2% (active) | -74.9% (active) and -74.3% (active) | -15.2% (active) and -47.2% (active) | -74.9% (active) and -81.7% (active) | 1.82% (active) and -47.3% (active)
2 | Cc1cc(C(C)(C)C)ccc1O | 90.9% (inactive) | 92.2% (inactive) | 104% (inactive) | 102% (inactive) | 105% (inactive) | 94.4% (inactive) | 102% (inactive) | 104% (inactive) | 111% (inactive) | 107% (inactive)
3 | CCN1C(=O)CC(=O)N(CC)C1=S | 82% (inactive) | 103% (inactive) | 102% (inactive) | 172% (inactive) | 107% (inactive) | 92.1% (inactive) | 84.1% (inactive) | 109% (inactive) | 97.6% (inactive) | 115% (inactive)
4 | O=[N+]([O-])c1ccc(OCc2ccc(S(=O)(=O)F)c(Cl)c2)c(Cl)c1 | 99.2% (inactive) | 93.4% (inactive) | 116% (inactive) | 106% (inactive) | 115% (inactive) | 77.5% (inactive) | 89.1% (inactive) | 110% (inactive) | 79.9% (inactive) | 101% (inactive)
5 | NC(=O)Oc1cc(OC(N)=O)cc(N(CCCl)CCCl)c1 | 50% (inactive) | 79.5% (inactive) | 111% (inactive) | 58.5% (inactive) | 23.9% (inactive) | 75.9% (inactive) | 17.9% (inactive) | 50.6% (inactive) | 28.6% (inactive) | 86.8% (inactive)
6 | CC[C@H](C)[C@H](NC(=O)[C@H]1CCCCN1C)C(=O)N(C)[C@H](C[C@@H](OC(C)=O)c1cccc(C(=O)N[C@@H](Cc2ccccc2)C[C@H](C)C(=O)OC)n1)C(C)C | 22.4% (inactive) | 23.3% (inactive) | 40.3% (inactive) | 3.61% (active) | 7.06% (active) | -0.87% (active) | -11.6% (active) | 10.5% (inactive) | 14.5% (inactive) | -71.6% (active)
7 | O=S1(=O)OCCO1 | 96.5% (inactive) | 103% (inactive) | 95.4% (inactive) | 103% (inactive) | 103% (inactive) | 102% (inactive) | 96.3% (inactive) | 102% (inactive) | 101% (inactive) | 106% (inactive)
8 | Cn1cc(-c2csc(-c3cn(CCCCN4CCOCC4)c4ccc(F)cc34)n2)c2cccnc21 | 80.3% (inactive) | 60.2% (inactive) | 84.3% (inactive) | 85.6% (inactive) | 93.5% (inactive) | 52.8% (inactive) | 57.2% (inactive) | 75.1% (inactive) | 63.2% (inactive) | 65.9% (inactive)
9 | Clc1ccc(COC(Cn2ccnc2)c2ccc(Cl)cc2Cl)c(Cl)c1 (stereo not given) | 40.6% (inactive) and 25.2% (inactive) | 68.3% (inactive) and 75.9% (inactive) | 94.1% (inactive) and 85.6% (inactive) | 71.3% (inactive) and 84.9% (inactive) | 56.8% (inactive) and 55.9% (inactive) | -1.54% (active) and 14.5% (inactive) | 39% (inactive) and 41.5% (inactive) | 37.3% (inactive) and 12.5% (inactive) | 48.9% (inactive) and 49.6% (inactive) | 57.2% (inactive) and 57.9% (inactive)
10 | COc1ccc(N(CC(=O)NCCC[Te]c2ccccc2)C(=O)c2ccccc2)cc1 | 0.588% (active) | 52.7% (inactive) | 4.82% (active) | 15.8% (inactive) | -1.52% (active) | -9.19% (active) | -9.72% (active) | 2.78% (active) | 75.3% (inactive) | 89.2% (inactive)
11 | Cc1cc(N(CCCl)CCCl)ccc1C=Nc1ccc(-c2csc(-c3ccccc3)n2)cc1 | 66.6% (inactive) | 58.5% (inactive) | 117% (inactive) | 79.3% (inactive) | 33.1% (inactive) | 59.4% (inactive) | 102% (inactive) | 67.2% (inactive) | 59.2% (inactive) | 88.9% (inactive)
12 | C[C@]12CC[C@H]3[C@@H](CC=C4c5nc(N)sc5CC[C@@]43C)[C@@H]1CC[C@@H]2O | 98.4% (inactive) | 97.1% (inactive) | 108% (inactive) | 100% (inactive) | 96% (inactive) | 105% (inactive) | 89.7% (inactive) | 94.5% (inactive) | 100% (inactive) | 113% (inactive)
13 | C[C@]12CC[C@H]3[C@@H](CC=C4c5nc(-c6ccc(Br)cc6)sc5CC[C@@]43C)[C@@H]1CC[C@@H]2O | 88.4% (inactive) | 100% (inactive) | 94.7% (inactive) | 106% (inactive) | 106% (inactive) | 130% (inactive) | 97.5% (inactive) | 106% (inactive) | 45% (inactive) | 119% (inactive)
14 | CC(C)COC(=O)Cc1ccccc1 | 106% (inactive) | 99.4% (inactive) | 104% (inactive) | 101% (inactive) | 109% (inactive) | 95.1% (inactive) | 99% (inactive) | 105% (inactive) | 104% (inactive) | 106% (inactive)
15 | O=C(CCCN1CCC2(CC1)C(=O)NCN2c1ccccc1)c1ccc(F)cc1 | 95.1% (inactive) and 49.3% (inactive) | 117% (inactive) and 102% (inactive) | 97.5% (inactive) and 81.5% (inactive) | 79.1% (inactive) and -10.2% (active) | 108% (inactive) and 94.1% (inactive) | 96.7% (inactive) and 67.2% (inactive) | 108% (inactive) and 80.4% (inactive) | 103% (inactive) and 89.3% (inactive) | 101% (inactive) and 88.3% (inactive) | 34.3% (inactive) and -64.9% (active)
16 | COc1cc(-c2ccc(N)c(OC)c2)ccc1N | 101% (inactive) | 110% (inactive) | 84.4% (inactive) | 95.5% (inactive) | 114% (inactive) | 110% (inactive) | 131% (inactive) | 108% (inactive) | 106% (inactive) | 120% (inactive)
17 | COc1ccc2c(c1)c(-c1nc(-c3c[nH]c4ncccc34)cs1)cn2CCCCN1CCOCC1 | 69.9% (inactive) | 70.3% (inactive) | 57.2% (inactive) | 37.1% (inactive) | 4.29% (active) | 43% (inactive) | 39.9% (inactive) | 49.7% (inactive) | -43.7% (active) | -100% (active)
18 | CC(=O)Cc1ccc2c(c1)OCO2 | 93.9% (inactive) | 104% (inactive) | 113% (inactive) | 102% (inactive) | 109% (inactive) | 110% (inactive) | 96.1% (inactive) | 96% (inactive) | 109% (inactive) | 117% (inactive)
19 | Oc1ccc(O)c(Cl)c1 | 96.2% (inactive) and 88.3% (inactive) | 94.5% (inactive) and 98.5% (inactive) | 109% (inactive) and 98.2% (inactive) | 109% (inactive) | 99.7% (inactive) and 102% (inactive) | 87.6% (inactive) and 102% (inactive) | -92.2% (active) and -1.35% (active) | 92.5% (inactive) and 111% (inactive) | 108% (inactive) and 112% (inactive) | 109% (inactive) and 99.8% (inactive)
20 | C[C@]12CCc3sc(Nc4ccc(F)cc4F)nc3C1=CC[C@@H]1[C@@H]2CC[C@]2(C)C(=O)CC[C@@H]12 | 66.2% (inactive) | 84.2% (inactive) | 84.5% (inactive) | 87.1% (inactive) | 60.9% (inactive) | 77.1% (inactive) | 42.6% (inactive) | 61.7% (inactive) | -27.7% (active) | 54.3% (inactive)
21 | Cc1c(C)c(N)c(C)c(C)c1N | 79.2% (inactive) | 98.5% (inactive) | 87.6% (inactive) | 90.6% (inactive) | 39.8% (inactive) | 97.5% (inactive) | 40.8% (inactive) | 79.6% (inactive) | 107% (inactive) | 91.9% (inactive)
22 | Oc1cc(Cl)ccc1Oc1ccc(Cl)cc1Cl | 7.13% (active) | 99.7% (inactive) | 97.6% (inactive) | 20.5% (inactive) | 3.2% (active) | -11.4% (active) | -4.34% (active) | 37.5% (inactive) | 86.4% (inactive) | 105% (inactive)
